# Source: PubChem BioAssay (Tox21)
# Records with an inconclusive call do not appear. A number with no mark means an inactive call. Activity calls are given as the source filed them. Calls follow the shape of the full dose curve.
# Biological target: Beta-2 adrenergic receptor (Homo sapiens) (UniProt P07550)
# Assay: Adrenergic beta2 receptor (ADRB2) small molecule antagonists, cell-based qHTS assay (AID 1963592); also: nearly all actives have a fitted effect of over 50% in size
# Settings: CHO-ADRB2 cells, isoproterenol-stimulated cAMP HTRF ratio, 0.5 h; series mostly up to 92.4 µM; activity change, negative = inhibition: at the top concentration
# Description: U.S. Tox21 Program National Center for Advancing Translational Sciences [NCATS] Division of Preclinical Innovation [DPI] U.S. Environmental Protection Agency [EPA] National Institutes of Environmental Health Sciences [NIEHS] National Toxicology Program [NTP] U.S. Food and Drug Administration [FDA] Tox21 Assay Overview: Beta adrenergic receptors (Beta-ARs) belong to the G-protein coupled receptor (GPCR) superfamily, includes three subtypes - beta1, beta2, and beta3. Beta1-AR is the predominant receptor subtype expressed in the heart, and beta2-AR is expressed in the kidney, lung, blood vessel and in the heart, and beta3 is found in the adipocytes. Beta1 and 2 ARs couple to Gs protein and elevate cyclic adenosine mono phosphate (cAMP), which activates protein kinase A and leads to the downstream signaling responsible for the physiological actions. Beta-AR agonists or antagonists are the most prescribed therapeutic agents for heart failure and asthma, and these were one of the first target receptors for the rational drug design. Tox21 10K compound library was screened using the cAMP-Gs dynamic assay (Cisbio Bioassays, Shelton, CT) to identify agonists/antagonists of the Gs-coupled human adrenergic, beta2 receptor (ADRB2) in the CHO-ADRB2 cell line (Codex BioSolutions, Inc. Gaithersburg, MD), which stably over-expresses ADRB2. The principle of cAMP-Gs dynamic assay is based on HTRF technology, which facilitates the fluorescence resonance energy transfer (FRET) between donor Europium cryptate and acceptor d2-labeled cAMP. The cAMP generated within cells competes with the red acceptor, d2-labled cAMP, for binding to the monoclonal anti-cAMP-cryptate (Europium donor). An increase in intracellular cAMP leads to the disruption of FRET signal, and the signal is inversely proportional to the cAMP concentration. Propranolol HCl (Sigma-Aldrich, St. Louis, MO) was used as a positive control in the screening.
# Tox21 Assay Protocol Summary: CHO-ADRB2 cells were dispensed at 1,000/well in 4uL assay medium into white/solid 1536-well plates (Greiner Bio-One North America Inc., Monroe, NC) using a Multidrop Combi dispenser (ThermoFisher Scientific, Waltham, MA). The assay plates were incubated at 37C and 5% CO2 for an overnight (18-20hr). Then positive control and test compounds dissolved in DMSO were transferred to the assay plates at 23nL using a Pintool station (Wako, San Diego, CA). Following the compound and positive control transfer, 1uL agonist-stimulation mix containing 1nM Isoproterenol HCl, 100uM IBMX and 25uM Ro-20-1724 was added to each well of the assay plates using BioRAPTR Flying Reagent Dispenser (FRD, Beckman Coulter, Brea, CA). The assay plates were incubated at room temperature for 0.5hr. Then 2.5ul each d2-labled cAMP and anti-cAMP-cryptate solutions were added separately to each well of the assay plates using an FRD and the assay plates were incubated at room temperature for 1hr. The fluorescence signal was measured at two different wavelengths (665nm and 615nm) using an Envision plate reader (Perkin Elmer, Shelton, CT). Data were expressed as the ratio of 665 nm/615 nm.
# % is scaled to controls: 0 for no effect and ±100 for the full control effect.
# Chain of Beta-2 adrenergic receptor (Homo sapiens) (P07550 whole entry, looked up): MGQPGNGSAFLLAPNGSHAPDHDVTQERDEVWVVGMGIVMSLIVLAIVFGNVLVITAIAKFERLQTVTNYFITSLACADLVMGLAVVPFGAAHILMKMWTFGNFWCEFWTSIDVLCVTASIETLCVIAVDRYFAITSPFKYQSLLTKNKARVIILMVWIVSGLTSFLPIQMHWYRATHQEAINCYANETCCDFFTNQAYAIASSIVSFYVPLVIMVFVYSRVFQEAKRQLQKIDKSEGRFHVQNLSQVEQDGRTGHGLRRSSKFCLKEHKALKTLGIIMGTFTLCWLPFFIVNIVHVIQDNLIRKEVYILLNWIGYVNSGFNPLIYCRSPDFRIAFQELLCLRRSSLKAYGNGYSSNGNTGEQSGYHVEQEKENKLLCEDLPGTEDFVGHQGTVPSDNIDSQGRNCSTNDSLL
Structure (SMILES),"activity change, negative = inhibition",Potency
NCCCN1CCN(CCCN)CC1,3.19%,
CC(C(=O)O)c1cccc(C(=O)c2ccccc2)c1 (stereo not given),,inactive
N=C(N)c1ccccc1,-1.2%,
COc1ccc2nc(N)sc2c1,,inactive
CC1=CCC(C(C)C)=CC1,-1.21%,
O=C(O)c1ccc(OCCN2CCCCC2)cc1,0.873% [at 42.5 µM],
CCOc1ccc(N)c([N+](=O)[O-])c1,-5.18%,
O=C(O)C1CCC(C(=O)O)CC1 (stereo not given),-27%,
CC(C)CCCO,12.2%,
CC(C)C(=O)OCCOc1ccccc1,-0.221%,
CC(C)OC(C)C,-9.11%,
CC(C)c1ccccc1O,-3.75%,
O=C1OC[C@H](Cc2cccc(O)c2)[C@H]1Cc1cccc(O)c1,0.853% [at 42.5 µM],
CC/C=C\C#N,4.91%,
CC(N)CN (stereo not given),3.63%,
NC1CCCCC1N (stereo not given),,inactive
O=c1cc(-c2ccccc2)oc2ccccc12,-28.7%,
Cc1c(C)c2c(c(C)c1O)CCC(C)(COc1ccc(CC3SC(=O)NC3=O)cc1)O2 (stereo not given),,inactive
CC(=O)Oc1ccccc1C(=O)Nc1ncc([N+](=O)[O-])s1,-17.8% [at 42.5 µM],
O=C(O)c1ccc(CO)o1,3.98%,

Structure (SMILES),"activity change, negative = inhibition",Potency
Cc1cccc2cccnc12,1.73%,
CC(=O)O[C@@H]1CC2C3CCc4cc(OC(=O)c5ccccc5)ccc4C3CCC2(C)[C@H]1OC(C)=O (stereo not given in full),1.32% [at 42.5 µM],
CCC(CC)C(C)CCOC(C)=O (stereo not given),-2.39%,
CC(C)C(=O)Nc1cccc(C2CN3CCSC3=N2)c1 (stereo not given),-16.5% [at 42.5 µM],
N#[N+]c1ccc2c(S(=O)(=O)[O-])cccc2c1O,0.7%,
COc1ccccc1NC(=O)CC(C)=O,,inactive
NC(=O)c1ccccc1Cl,0.96%,
O=C1CC2CC1C1CCCC21 (stereo not given),1.6%,
CNC(=O)[C@H]1O[C@@H](n2cnc3c(NCc4cc(Cl)ccc4OCc4cc(C)no4)ncnc32)[C@H](O)[C@@H]1N,12.3%,
c1ccc(CCc2ccccc2)cc1,-7.72%,
CC(C)C(=O)c1c(C(C)C)nn2ccccc12,12.7% [at 42.5 µM],
O=C[O][Al]([O]C=O)[O]C=O,-6.46%,
Brc1cc(Br)cc(Br)c1,0.442%,
C#CC(C)(O)CC(C)C (stereo not given),7.06%,
CC(C)(C)c1n[nH]c(=O)n(N)c1=O,7.65%,
CC(=O)CC/C=C(\C)CC/C=C(\C)CC/C=C(\C)CCC=C(C)C,-8.31% [at 42.5 µM],
NCCNCCNCCNCCN,,inactive
ClC/C=C\CCl,1.69%,
CCCc1cc(C(N)=S)ccn1,-0.253% [at 42.5 µM],
C=CCCCCCCCC,1.36%,
